# In PubChem BioAssay (EPA / NIEHS):
# A structure can be active in one record and inactive in another. Active and inactive are the calls of the source. How the source made its calls: active means hit-call score of the fitted dose curve at least 0.9, where 1 is the maximum; inactive means score below 0.9.
# Key:
# [1] = read-out: Urokinase-type plasminogen activator receptor (uPAR), PLAUR (gene 5329); assay: BSK_4H_uPAR: BioMAP Diversity Plus: 4H Assay for Urokinase-type plasminogen activator receptor (uPAR) Biomarker Activity (AID 2283030); details: primary human endothelial cells (HUVEC); actives raise or lower the signal
# In short: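 Primary human umbilical vein endothelial cells were exposed to chemical for 24 h before cell-surface uPAR was quantified by ELISA. Activity was fitted bidirectionally against the DMSO negative control baseline.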
# [2] = read-out: Vascular endothelial growth factor receptor 2 (Homo sapiens) (UniProt P35968); assay: BSK_4H_VEGFRII: BioMAP Diversity Plus: 4H Assay for Vascular endothelial growth factor receptor 2 (VEGFR2) Biomarker Activity (AID 2283031); details: primary human endothelial cells (HUVEC); actives raise or lower the signal
# In short: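 Primary human umbilical vein endothelial cells in the BioMAP 4H system were dosed with test chemical, and 24 h later VEGFRII was measured by ELISA. Activity was fitted bidirectionally against DMSO as negative control and baseline.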
# [3] = read-out: Human Leukocyte Antigen - DR isotype (HLADR), HLA-DRA (gene 3122); assay: BSK_BE3C_HLADR: BioMAP Diversity Plus: BE3C Assay for Human Leukocyte Antigen - DR isotype (HLADR) Biomarker Activity (AID 2283032); details: primary human bronchial epithelial cells; actives raise or lower the signal
# In short: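 Human primary bronchial epithelial cells in the BE3C system were exposed to chemicals for 24 h, after which HLA-DR levels were quantified by ELISA. Activity was fitted bidirectionally, gain or loss of signal, against DMSO as negative control and baseline.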
# [4] = read-out: Vascular cell adhesion molecule 1 (VCAM1), VCAM1 (gene 7412); assay: BSK_4H_VCAM1: BioMAP Diversity Plus: 4H Assay for Vascular cell adhesion molecule 1 (VCAM1) Biomarker Activity (AID 2283033); details: primary human endothelial cells (HUVEC); actives raise or lower the signal;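 further: cell-surface VCAM-1 protein measured by ELISA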
# In short: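 Primary human umbilical vein endothelial cells were exposed to chemicals for 24 h, after which VCAM-1 was quantified by ELISA. Responses were fitted bidirectionally against DMSO as negative control and activity baseline.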
# [5] = read-out: Interferon-gamma inducible Protein 10 (IP10), CXCL10 (gene 3627); assay: BSK_BE3C_IP10: BioMAP Diversity Plus: BE3C Assay for Interferon-gamma inducible Protein 10 (IP10) Biomarker Activity (AID 2283034); details: primary human bronchial epithelial cells; actives raise or lower the signal
# In short: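 Human primary bronchial epithelial cells were exposed to chemicals for 24 hours, after which IP-10 levels were measured by ELISA. Data were fitted bidirectionally against DMSO, which served as the negative control and activity baseline.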
# [6] = read-out: Plasminogen activator inhibitor-1 (PAI1), SERPINE1 (gene 5054); assay: BSK_BE3C_PAI1: BioMAP Diversity Plus: BE3C Assay for Plasminogen activator inhibitor-1 (PAI1) Biomarker Activity (AID 2283037); details: primary human bronchial epithelial cells; actives raise or lower the signal
# In short: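 Human primary bronchial epithelial cells were exposed to chemical for 24 h, then PAI-1 was quantified by ELISA. Activity was fitted bidirectionally relative to the DMSO negative control baseline.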
# [7] = read-out: urokinase plasminogen activator (uPA), PLAU (gene 5328); assay: BSK_BE3C_uPA: BioMAP Diversity Plus: BE3C Assay for urokinase plasminogen activator (uPA) Biomarker Activity (AID 2283038); details: primary human bronchial epithelial cells; actives raise or lower the signal;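 further: uPA protein level quantified by ELISA in cell cultures; uPA read one day after compound addition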
# In short: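 Human primary bronchial epithelial cells were exposed to chemical for 24 h, then uPA levels were measured by ELISA. Responses were fitted bidirectionally against DMSO as negative control and baseline. Parallel SRB staining of total protein gauged overt cytotoxicity.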
# [8] = read-out: Urokinase-type plasminogen activator receptor (uPAR), PLAUR (gene 5329); assay: BSK_BE3C_uPAR: BioMAP Diversity Plus: BE3C Assay for Urokinase-type plasminogen activator receptor (uPAR) Biomarker Activity (AID 2283039); details: primary human bronchial epithelial cells; actives raise or lower the signal;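 further: cells exposed to compound for one day before measurement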
# In short: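 Primary human bronchial epithelial cells were dosed with chemical and harvested 24 h later; uPAR was quantified by ELISA. Activity was fitted bidirectionally against DMSO as negative control and baseline.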
# [9] = read-out: Interleukin-6 (IL6), IL6 (gene 3569); assay: BSK_CASM3C_IL6: BioMAP Diversity Plus: CASM3C Assay for Interleukin-6 (IL6) Biomarker Activity for (AID 2283040); details: primary human coronary artery smooth muscle cells; actives raise or lower the signal
# [10] = read-out: Tissue plasminogen activator (tPA), PLAT (gene 5327); assay: BSK_BE3C_tPA: BioMAP Diversity Plus: BE3C Assay for Tissue plasminogen activator (tPA) Biomarker Activity (AID 2283041); details: primary human bronchial epithelial cells; actives raise or lower the signal;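 further: tPA level quantified by ELISA one day after compound addition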
# In short: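 Human primary bronchial epithelial cells were dosed with chemical and tPA biomarker levels measured by ELISA 24 hours later. Activity was fitted bidirectionally against DMSO as negative control and baseline.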
# [11] = read-out: Interleukin-8 (IL8), CXCL8 (gene 3576); assay: BSK_CASM3C_IL8: BioMAP Diversity Plus: CASM3C Assay for Interleukin-8 (IL8) Biomarker Activity (AID 2283042); details: primary human coronary artery smooth muscle cells; actives raise or lower the signal;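 further: IL-8 protein level quantified by ELISA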
# [12] = read-out: Human Leukocyte Antigen - DR isotype (HLADR), HLA-DRA (gene 3122); assay: BSK_CASM3C_HLADR: BioMAP Diversity Plus: CASM3C Assay for Human Leukocyte Antigen - DR isotype (HLADR) Biomarker Activity (AID 2283043); details: primary human coronary artery smooth muscle cells; actives raise or lower the signal;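 further: cell-surface HLA-DR protein level quantified by ELISA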
# [13] = read-out: Macrophage colony-stimulating factor (MCSF), CSF1 (gene 1435); assay: BSK_CASM3C_MCSF: BioMAP Diversity Plus: CASM3C Assay for Macrophage colony-stimulating factor (MCSF) Biomarker Activity (AID 2283044); details: primary human coronary artery smooth muscle cells; actives raise or lower the signal;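 further: M-CSF protein amount quantified by ELISA after 24 h exposure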
# [14] = read-out: Low-density lipoprotein receptor (LDLR), LDLR (gene 3949); assay: BSK_CASM3C_LDLR: BioMAP Diversity Plus: CASM3C Assay for Low-density lipoprotein receptor (LDLR) Biomarker Activity (AID 2283045); details: primary human coronary artery smooth muscle cells; actives raise or lower the signal;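 further: LDLR protein level on the cell surface quantified by ELISA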
# [15] = read-out: Monocyte Chemoattractant Protein-1 (MCP1), CCL2 (gene 6347); assay: BSK_CASM3C_MCP1: BioMAP Diversity Plus: CASM3C Assay for Monocyte Chemoattractant Protein-1 (MCP1) Biomarker Activity (AID 2283046); details: primary human coronary artery smooth muscle cells; actives raise or lower the signal;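 further: MCP-1 level quantified by ELISA 24 h after dosing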
# [16] = BSK_CASM3C_Proliferation: Cell Proliferation Assessment in the BioMAP Diversity Plus: CASM3C Assay (AID 2283047); details: primary human coronary artery smooth muscle cells;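 further: sulforhodamine B total protein stain as relative cell number at 560 nm; sub-confluent cells exposed 48 h before staining; fitted both ways against DMSO so gain or loss of cell number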
# [17] = read-out: Monokine induced gamma interferon (MIG), CXCL9 (gene 4283); assay: BSK_CASM3C_MIG: BioMAP Diversity Plus: CASM3C Assay for Monokine induced gamma interferon (MIG) Biomarker Activity (AID 2283048); details: primary human coronary artery smooth muscle cells; actives raise or lower the signal
# [18] = read-out: serum amyloid A (SAA), SAA1 (gene 6288); assay: BSK_CASM3C_SAA: BioMAP Diversity Plus: CASM3C Assay for serum amyloid A (SAA) Biomarker Activity (AID 2283049); details: primary human coronary artery smooth muscle cells; actives raise or lower the signal;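 further: SAA protein level quantified by ELISA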
# [19] = read-out: Transforming growth factor beta 1 (TGFb1), TGFB1 (gene 7040); assay: BSK_BE3C_TGFb1: BioMAP Diversity Plus: BE3C Assay for Transforming growth factor beta 1 (TGFb1) Biomarker Activity (AID 2283036); details: primary human bronchial epithelial cells; actives raise or lower the signal
# In short: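 Human primary bronchial epithelial cells (BE3C system) were dosed with chemical and TGF-b1 levels measured by ELISA at 24 h. Activity was fitted bidirectionally relative to DMSO negative control as baseline.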
smiles,measurement,setting,value
O=S(=O)(O)C(F)(F)C(F)(F)C(F)(F)C(F)(F)C(F)(F)C(F)(F)C(F)(F)F,outcome,[1],inactive
same,outcome,[2],inactive
same,outcome,[3],inactive
same,outcome,[4],inactive
same,outcome,[5],inactive
same,outcome,[6],inactive
same,outcome,[7],inactive
same,outcome,[8],inactive
same,outcome,[9],inactive
same,outcome,[10],inactive
same,outcome,[11],inactive
same,outcome,[12],inactive
same,outcome,[13],inactive
same,outcome,[14],inactive
same,outcome,[15],inactive
same,outcome,[16],inactive
same,outcome,[17],inactive
same,outcome,[18],inactive
O=C(O)C(F)(F)C(F)(F)C(F)(F)F,outcome,[1],inactive
same,outcome,[2],inactive
same,outcome,[3],inactive
same,outcome,[4],inactive
same,outcome,[5],inactive
same,outcome,[6],inactive
same,outcome,[7],inactive
same,outcome,[8],inactive
same,outcome,[9],inactive
same,outcome,[10],inactive
same,outcome,[11],inactive
same,outcome,[12],inactive
same,outcome,[13],inactive
same,outcome,[14],inactive
same,outcome,[15],inactive
same,outcome,[16],inactive
same,outcome,[17],inactive
same,outcome,[18],inactive
FC(F)(F)C(F)(F)C(F)(F)N(C(F)(F)C(F)(F)C(F)(F)F)C(F)(F)C(F)(F)C(F)(F)F,outcome,[1],inactive
same,outcome,[2],inactive
same,outcome,[3],inactive
same,outcome,[4],inactive
same,outcome,[5],inactive
same,outcome,[6],inactive
same,outcome,[7],inactive
same,outcome,[8],inactive
same,outcome,[9],inactive
same,outcome,[10],inactive
same,outcome,[11],inactive
same,outcome,[12],inactive
same,outcome,[13],inactive
same,outcome,[14],inactive
same,outcome,[15],inactive
same,outcome,[16],inactive
same,outcome,[17],inactive
same,outcome,[18],inactive
CCCCCCCOC(=O)c1ccccc1C(=O)OCCCCCCC,AC50,[1],4.08 µM (active)
same,outcome,[2],inactive
same,outcome,[3],inactive
same,outcome,[4],inactive
same,outcome,[5],inactive
same,outcome,[19],inactive
same,outcome,[6],inactive
same,outcome,[7],inactive
same,outcome,[8],inactive
same,outcome,[9],inactive
same,outcome,[10],inactive
same,outcome,[11],inactive
same,outcome,[12],inactive
same,outcome,[13],inactive
same,outcome,[14],inactive
same,outcome,[15],inactive
same,outcome,[16],inactive
same,outcome,[17],inactive
same,outcome,[18],inactive
CCN(CC)c1ccc2c(C)cc(=O)oc2c1,outcome,[1],inactive
same,outcome,[2],inactive
same,outcome,[3],inactive
same,outcome,[4],inactive
same,outcome,[5],inactive
same,outcome,[19],inactive
same,outcome,[6],inactive
same,outcome,[7],inactive
same,outcome,[8],inactive
same,outcome,[9],inactive
same,outcome,[10],inactive
same,outcome,[11],inactive
same,outcome,[12],inactive
same,outcome,[13],inactive
same,AC50,[14],31.3 µM (active)
same,outcome,[15],inactive
same,outcome,[16],inactive
same,outcome,[17],inactive
same,outcome,[18],inactive
CCCCOCCOCCOC(=O)CCCCC(=O)OCCOCCOCCCC,outcome,[1],inactive
same,outcome,[2],inactive
same,outcome,[3],inactive
same,outcome,[4],inactive
same,outcome,[5],inactive
same,outcome,[19],inactive
same,outcome,[6],inactive
same,outcome,[7],inactive
same,outcome,[8],inactive
same,outcome,[9],inactive
same,outcome,[10],inactive
same,outcome,[11],inactive
same,outcome,[12],inactive
same,outcome,[13],inactive
same,outcome,[14],inactive
same,outcome,[15],inactive
same,outcome,[16],inactive
same,outcome,[17],inactive
same,outcome,[18],inactive
NC(=O)C(F)(F)C(F)(F)C(F)(F)C(F)(F)F,outcome,[1],inactive
same,outcome,[2],inactive
same,outcome,[3],inactive
same,outcome,[4],inactive
same,outcome,[5],inactive
same,AC50,[6],4.8 µM (active)
same,outcome,[6],inactive
same,outcome,[7],inactive
same,outcome,[8],inactive
same,outcome,[9],inactive
same,outcome,[10],inactive
same,outcome,[11],inactive
same,outcome,[12],inactive
same,outcome,[13],inactive
same,outcome,[14],inactive
same,outcome,[15],inactive
same,outcome,[16],inactive
same,outcome,[17],inactive
same,outcome,[18],inactive
